Reference: PubChem BioAssay (EPA / NIEHS)
Results filed as inconclusive are left out. Calls of active or inactive are those of the source. Rule for the calls, unless noted: active = hit-call score of the fitted dose curve at least 0.9, where 1 is the maximum; inactive = score below 0.9.

Legend:
[1] = TOX21_p53_BLA_p2_viability: Viability Assessment in the Tox21 HCT-116 p53 Agonism Beta-lactamase Assay, Phase 2 (AID 2283591; active = hit-call score of the fitted dose curve at least 0.9, where 1 is the maximum;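 note: compound exposure lasted 16 h at 37 °C; actives lower the ATP signal meaning cytotoxicity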)
How it was run: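 Cytotoxicity readout: CellTiter-Glo ATP luminescence, 30 min at room temperature, after the beta-lactamase read. Cells were HCT116 exposed 16 h at 37C to compounds pin-transferred at 217-fold dilution from DMSO stocks.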

[2] = TOX21_p53_BLA_p3_viability: Viability Assessment in the Tox21 HCT-116 p53 Agonism Beta-lactamase Assay, Phase 3 (AID 2283593; active = hit-call score of the fitted dose curve at least 0.9, where 1 is the maximum;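 note: cells exposed to compound for 16 h before reading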)
How it was run: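 Cellular ATP was quantified by CellTiter-Glo luminescence, read after 30 min at room temperature. Beforehand, HCT116 cells (4000/well) received compound 5 h post-seeding, 217-fold diluted from DMSO, then incubated 16 h at 37C.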

[3] = target: Cellular tumor antigen p53 (Homo sapiens) (UniProt P04637); assay: TOX21_p53_BLA_p5_ratio: Tox21 HCT-116 p53 Agonism Beta-lactamase Assay, Ratio, Phase 5 (AID 2283599; active = hit-call score of the fitted dose curve at least 0.9, where 1 is the maximum)
Cellular tumor antigen p53 (Homo sapiens), sequence (P04637 whole entry, looked up): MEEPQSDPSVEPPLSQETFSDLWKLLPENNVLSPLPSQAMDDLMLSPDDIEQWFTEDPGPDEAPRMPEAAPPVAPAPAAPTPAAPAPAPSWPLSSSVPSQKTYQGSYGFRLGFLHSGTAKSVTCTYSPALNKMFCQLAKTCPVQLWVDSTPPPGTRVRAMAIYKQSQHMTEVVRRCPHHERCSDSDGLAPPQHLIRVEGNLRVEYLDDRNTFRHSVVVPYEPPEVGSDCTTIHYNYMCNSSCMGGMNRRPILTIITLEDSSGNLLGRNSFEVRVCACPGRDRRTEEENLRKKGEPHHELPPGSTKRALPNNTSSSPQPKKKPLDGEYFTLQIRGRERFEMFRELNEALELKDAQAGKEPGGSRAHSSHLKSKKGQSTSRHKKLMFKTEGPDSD
How it was run: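 Beta-lactamase reporter ratio (blue 460 nm over green 530 nm, 405 nm excitation) after 2 h CCF4-AM loading, in HCT-116 cells exposed 16 h at 37 C to compounds pinned at 217-fold dilution. Increases relative to DMSO baseline scored.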

[4] = CCTE_Shafer_MEA_dev_firing_rate_mean: CCTE's Neural Network Formation Assay for Mean Firing Rate, Shafer Lab (AID 2284031)
How it was run: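 Primary rat cortical neurons on 48-well MEA plates, exposed from plating day 0 with dosing renewed on DIV 5 and 9. Mean well firing rate over active electrodes, recorded days 5, 7, 9, 12, summarised as trapezoidal AUC.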

[5] = CCTE_Shafer_MEA_dev_per_burst_spike_percent: CCTE's Neural Network Formation Assay for Percent of Spikes in a Burst, Shafer Lab (AID 2284032)
How it was run: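 Rat primary cortical neurons on 16-electrode MEA wells, dosed from plating day 0 for 12 days with renewal on DIV 5 and 9; spikes-in-bursts percentage averaged over bursting electrodes, collapsed as AUC across days 5, 7, 9, 12; loss direction versus DMSO.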

[6] = CCTE_Shafer_MEA_dev_active_electrodes_number: CCTE's Neural Network Formation Assay for Number of Active Electrodes, Shafer Lab (AID 2284040; active = hit-call score of the fitted dose curve at least 0.9, where 1 is the maximum)
How it was run: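 Primary rat cortical neurons on 16-electrode MEA wells, exposed from day 0 through day 12 with compound renewed at DIV 5 and 9 feeds. Active electrodes (mean firing ≥5 spikes/min) counted at DIV 5, 7, 9, 12; trapezoidal AUC across days, loss-of-signal versus DMSO.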

[7] = CCTE_Shafer_MEA_dev_burst_rate: CCTE's Neural Network Formation Assay for Burst Rate, Shafer Lab (AID 2284042)
How it was run: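 Developmental network assay measuring how 12-day exposure of rat cortical neuron cultures alters bursting on extracellular MEA recordings. Values are AUC of well-mean burst rate across four recording days, relative to DMSO vehicle.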

[8] = CCTE_Shafer_MEA_dev_bursting_electrodes_number: CCTE's Neural Network Formation Assay for Number of Bursting Electrodes, Shafer Lab (AID 2284043; active = hit-call score of the fitted dose curve at least 0.9, where 1 is the maximum)
How it was run: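 Read-out is the per-well number of electrodes bursting at least once every 2 minutes, recorded on days 5, 7, 9 and 12 and collapsed by trapezoidal area under the curve. Cultures were primary rat cortical neurons on MEA plates, treated continuously from plating.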

[9] = CCTE_Shafer_MEA_dev_burst_duration_mean: CCTE's Neural Network Formation Assay for Mean Burst Duration, Shafer Lab (AID 2284045)
How it was run: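 Read-out: average first-to-last-spike interval within single-electrode bursts, averaged over bursting electrodes per well, then summarised as area under the curve across days 5, 7, 9 and 12. Developing rat cortical networks were exposed from day 0.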

[10] = CCTE_Shafer_MEA_dev_interburst_interval_mean: CCTE's Neural Network Formation Assay for Mean Interburst Interval, Shafer Lab (AID 2284046);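 note: well-mean interburst interval of bursting electrodes as AUC over four recording days; curve fitted for decrease in interburst interval relative to DMSO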
How it was run: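 Network formation assay in primary rat cortical cultures, exposed from DIV 0 to 12. Mean interburst interval per well, integrated as AUC over four recordings.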

[11] = CCTE_Shafer_MEA_dev_inter_network_spike_interval_mean: CCTE's Neural Network Formation Assay for Mean Inter-network Spike Interval, Shafer Lab (AID 2284047)
How it was run: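 Compound was given at plating to primary rat cortical neurons and renewed with full medium changes on DIV 5 and 9. Extracellular activity was recorded on days 5, 7, 9, 12; AUC values were fitted for loss relative to DMSO control.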

[12] = CCTE_Shafer_MEA_dev_network_spike_number: CCTE's Neural Network Formation Assay for Number of Network Spikes, Shafer Lab (AID 2284048);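 note: synchronized bursts across electrodes counted on days 5 7 9 12 and integrated as AUC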
How it was run: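 Developing networks of primary rat cortical neurons are treated over 12 days starting at plating, with media and compound fully replaced on DIV 5 and 9. Network spike counts from four recording days are integrated as trapezoidal AUC.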

[13] = CCTE_Shafer_MEA_dev_network_spike_peak: CCTE's Neural Network Formation Assay for Mean Number of Electrodes in Network Spike, Shafer Lab (AID 2284049)
How it was run: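 Rat cortical primary culture, 1.5 x 10^5 cells/well, 48-well MEA (16 electrodes/well). Dosing day 0 through DIV 12, full media/compound exchange DIV 5, 9. AxIS adaptive spike detection; AUC over days 5/7/9/12; loss-of-signal vs DMSO.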

[14] = CCTE_Shafer_MEA_dev_spike_duration_mean: CCTE's Neural Network Formation Assay for Mean Spike Duration, Shafer Lab (AID 2284051);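 note: mean network spike duration pooled as area under curve over DIV 5 to 12 recordings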
How it was run: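 With DMSO as baseline, loss of mean network spike duration was scored from extracellular recordings of rat cortical neurons on MEA plates. Exposure spanned plating to DIV 12; the four recording days were collapsed into one AUC value.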

[15] = CCTE_Shafer_MEA_dev_network_spike_duration_std: CCTE's Neural Network Formation Assay for Standard Deviation of Network Spike Duration, Shafer Lab (AID 2284052);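 note: area under curve of spike duration SD across recording days 5 to 12; hits are decreases in network spike duration SD versus DMSO vehicle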
How it was run: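 Developing networks of rat cortical neurons were exposed over twelve days in vitro on 48-well MEA plates. Trapezoidal AUC of recordings (DIV 5–12) was analysed for signal loss relative to DMSO vehicle.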

[16] = CCTE_Shafer_MEA_dev_per_network_spike_spike_number_mean: CCTE's Neural Network Formation Assay for Mean Number of Spikes in a Network Spike, Shafer Lab (AID 2284053)
How it was run: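 First, rat cortical cells (1.5 x 10^5/well) were seeded onto MEA wells; second, dosing began at plating and was refreshed on DIV 5 and 9; finally, network-spike spike counts across DIV 5–12 were summarized as AUC.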

[17] = CCTE_Shafer_MEA_dev_per_network_spike_spike_percent: CCTE's Neural Network Formation Assay for Percent of Spikes in a Network Spike, Shafer Lab (AID 2284054)
How it was run: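 Rat primary cortical cultures, 1.5 x 10^5 cells/well on MEA. Continuous compound exposure d0–12, medium/compound renewed DIV 5, 9. Network-spike spike % (0.05 s peak window), AUC over 4 recordings, DMSO baseline.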

[18] = CCTE_Shafer_MEA_dev_LDH: CCTE's Lactate Dehydrogenase Assay for Cytotoxicity in the Neural Network Formation Assay, Shafer Lab (AID 2284068; active = hit-call score of the fitted dose curve at least 0.9, where 1 is the maximum;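 note: exposure for twelve days from plating with re-dosing on DIV 5 and 9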)
How it was run: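 Developing rat cortical networks on MEA plates are exposed to compound for 12 days from plating. LDH activity is measured spectrophotometrically, with DMSO as baseline.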

[19] = CCTE_Shafer_MEA_dev_AB: CCTE's Alamar Blue Assay for Cytotoxicity in the Neural Network Formation Assay, Shafer Lab (AID 2284083; active = hit-call score of the fitted dose curve at least 0.9, where 1 is the maximum;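 note: resazurin reduction fluorescence as viability of cultured neurons; twelve days of exposure from plating with re-dosing on DIV 5 and 9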)
How it was run: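 Cytotoxicity companion to the developmental MEA: primary rat cortical neurons, 12-day exposure starting day 0, compound refreshed DIV 5 and 9; resazurin fluorescence, fitted against DMSO vehicle.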

[20] = CCTE_Shafer_MEA_dev_mutual_information_norm: CCTE's Neural Network Formation Assay for Mutual Information Normalization, Shafer Lab (AID 2284091)
How it was run: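 Developing rat cortical networks on 16-electrode MEA wells are treated throughout formation (DIV 0–12). Shared electrode information is recorded four times, converted to area-under-curve, and fitted for decreases against DMSO vehicle.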

[21] = CCTE_Shafer_MEA_dev_correlation_coefficient_mean: CCTE's Neural Network Formation Assay for Mean Correlation Coefficient, Shafer Lab (AID 2284093)
How it was run: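 Extracellular firing from rat cortical networks on 48-well MEAs, DMSO-referenced, negative fitting direction. Compound present from plating to DIV12; mean pairwise correlation per well integrated over DIV5–12 recordings by trapezoidal AUC.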

[22] = CCTE_Mundy_HCI_Cortical_Synap_Neur_Matur_NeuriteSpotCountPerNeuriteLength: CCTE's Synaptogenesis and Neurite Maturation Assay in rat cortical cells for Neurite Spot Count per Neurite Length, Mundy Lab (AID 2284210)
How it was run: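 Primary rat cortical neurons, compound exposure DIV 7–12, 288.33 h endpoint. Hoechst, anti-MAP2 and anti-synaptophysin labelling; neurite-associated puncta per neurite length scored by automated imaging relative to DMSO controls.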

[23] = CCTE_Mundy_HCI_Cortical_NOG_NeuriteLength: CCTE's Neurite Outgrowth Assay in rat cortical cells for Neurite Length, Mundy Lab (AID 2284213)
How it was run: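 Neurite length was read by high-content imaging of βIII-tubulin-labelled neurites in rat primary cortical cultures. Activity was fitted relative to DMSO.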

[24] = CCTE_Mundy_HCI_Cortical_Synap_Neur_Matur_NeuriteLength: CCTE's Synaptogenesis and Neurite Maturation Assay in rat cortical cells for Neurite Length, Mundy Lab (AID 2284214)
How it was run: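 Rat primary cortical cultures, AraC added DIV 5, dosed DIV 7 through DIV 12 […]. Fixed, MAP2/synaptophysin immunostained with Hoechst; neurite length by high-content imaging, fitted in positive direction versus DMSO.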

[25] = CCTE_Mundy_HCI_Cortical_Synap_Neur_Matur_SynapseCount: CCTE's Synaptogenesis and Neurite Maturation Assay in rat cortical cells for Synapse Count, Mundy Lab (AID 2284218)
How it was run: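 Rat primary cortical cultures, AraC at DIV 5, chemical dosing DIV 7 to DIV 12 (288.33 h). Fixed cells stained for MAP2, synaptophysin and Hoechst; synapses per neuron counted by high-content imaging, loss of signal versus DMSO.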

[26] = CCTE_Mundy_HCI_hN2_NOG_NeuriteCount: CCTE's Neurite Outgrowth Assay in human hN2 cells for Neurite Count, Mundy Lab (AID 2284219; active = hit-call score of the fitted dose curve at least 0.9, where 1 is the maximum)
How it was run: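 In this morphology assay, hNP1-derived neurons received test chemical 2 h post-plating and were fixed two days later in warm paraformaldehyde/sucrose containing Hoechst 33342. Neurites, labelled by rabbit anti-βIII-tubulin (1:800) and Alexa Fluor-488 (1:500), were counted automatically.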

[27] = CCTE_Mundy_HCI_hN2_NOG_NeuriteLength: CCTE's Neurite Outgrowth Assay in human hN2 cells for Neurite Length, Mundy Lab (AID 2284220; active = hit-call score of the fitted dose curve at least 0.9, where 1 is the maximum)
How it was run: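 Plate hNP1-derived neurons, then add chemical 2 h later as a 1/10 dilution. Stain with anti-βIII-tubulin then Alexa Fluor-488 secondary, and image automatically to measure neurite length.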

[28] = CCTE_Mundy_HCI_hN2_NOG_NeuronCount: CCTE's Neurite Outgrowth Assay in human hN2 cells for Neuron Count, Mundy Lab (AID 2284221; active = hit-call score of the fitted dose curve at least 0.9, where 1 is the maximum)
How it was run: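 Read-out is the number of betaIII-tubulin-positive neurons imaged by automated high-content analysis, with DMSO as negative control.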

[29] = CCTE_Mundy_HCI_Cortical_Synap_Neur_Matur_CellBodySpotCount: CCTE's Synaptogenesis and Neurite Maturation Assay in rat cortical cells for Cell Body Spot Count, Mundy Lab (AID 2284223)
How it was run: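 Primary rat cortical cultures, AraC added at DIV 5; dosed DIV 7 through DIV 12 […]. Fixed, stained for MAP2 and synaptophysin with Hoechst; cell body-associated synaptophysin puncta per neuron counted by high-content imaging, loss vs DMSO.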

[30] = CCTE_Mundy_HCI_Cortical_NOG_NeuronCount: CCTE's Neurite Outgrowth Assay in rat cortical cells for Neuron Count, Mundy Lab (AID 2284236; active = hit-call score of the fitted dose curve at least 0.9, where 1 is the maximum;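 note: neurons counted by imaging betaIII-tubulin and Hoechst stained cortical cells; cells exposed to compound for about 48 hours before fixation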)
How it was run: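 Read-out: neuron number by high-content imaging of betaIII-tubulin (Alexa Fluor-488) and Hoechst-labelled rat primary cortical cells.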

[31] = CCTE_Mundy_HCI_hNP1_Casp3_7: CCTE's Caspase-Glo 3/7 Assay in human neuroprogenitor cells for Apoptosis, Mundy Lab (AID 2284240)
How it was run: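 Apoptosis is scored by activated caspase-3/7 luminescence in WA09-derived neural progenitor cells, measured 26.5 h after chemical dosing. Values represent gain of signal relative to DMSO vehicle.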

[32] = CCTE_Mundy_HCI_Cortical_Synap_Neur_Matur_NeuronCount: CCTE's Synaptogenesis and Neurite Maturation Assay in rat cortical cells for Neuron Count, Mundy Lab (AID 2284242; active = hit-call score of the fitted dose curve at least 0.9, where 1 is the maximum)
How it was run: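 Rat primary cortical cells, AraC added at DIV 5, dosed with media change from DIV 7 to DIV 12. Fixed, Hoechst-stained and immunolabelled for MAP2 and synaptophysin; neuron number counted by high-content imaging, loss fitted versus DMSO.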

Measured: AC50

CN[C@]1(c2ccccc2Cl)CCCCC1=O
active: [18] 9.27 µM
inactive: all other assays above
